Measurements as given in PubChem BioAssay (NCI).
The panel holds about 79,000 compounds, 15% with a hit somewhere; the sample as a whole holds those more often. Calls of active or inactive are those of the source. Cut-off read from the data, not from the text of the source: active = growth inhibition above about 70%; inactive = the rest.

Legend:
[1] = NCI Yeast Anticancer Drug Screen. Data for the rad52 strain (AID 147);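 note: 0% = growth of vehicle-treated control cultures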; details: S. cerevisiae rad52 mutant growth inhibition, hits give high values
Summary of the method: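 DNA repair-defective yeast; compound exposure; growth scored against vehicle controls.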

[2] = NCI Yeast Anticancer Drug Screen. Data for the wt1 strain (AID 149);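 note: 0% = growth of vehicle-treated wt1 cultures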; details: S. cerevisiae wt1 strain (SPY 50644) growth inhibition, hits give high values
Summary of the method: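 Vehicle-normalised growth inhibition; strain wt1; compound exposure.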

[3] = NCI Yeast Anticancer Drug Screen. Data for the rad50EPP+ strain (AID 151);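 note: 0% = growth of vehicle-treated control cultures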; details: S. cerevisiae rad50 mutant strain, hits give high values
Summary of the method: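 rad50EPP+ yeast treated with test compounds. Readout: growth vs vehicle control.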

[4] = NCI Yeast Anticancer Drug Screen. Data for the mgt1 strain (AID 153); details: S. cerevisiae mgt1 mutant growth inhibition, hits give high values
Summary of the method: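 Growth inhibition relative to vehicle controls was scored for the mgt1 yeast strain after compound exposure.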

[5] = NCI Yeast Anticancer Drug Screen. Data for the rad50 strain (AID 155);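 note: 0% = growth of vehicle-only cultures of the same strain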; details: S. cerevisiae rad50 strain growth inhibition, hits give high values
Summary of the method: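 A DNA repair-deficient yeast mutant serves as the test organism; compound-induced growth inhibition is calculated against vehicle-treated cells.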

[6] = NCI Yeast Anticancer Drug Screen. Data for the mec2-1 strain (AID 157); details: S. cerevisiae mec2-1 strain, hits give high values
Summary of the method: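 Growth inhibition is read against vehicle-treated controls after compound exposure of the mec2-1 yeast strain, which is defective in DNA damage repair or cell cycle control.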

[7] = NCI Yeast Anticancer Drug Screen. Data for the rad14 strain (AID 159);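 note: 0% = growth of vehicle-treated control cultures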; details: S. cerevisiae rad14 strain growth inhibition, hits give high values
Summary of the method: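 Vehicle-treated cultures served as the baseline for growth inhibition of a DNA repair-mutant yeast strain exposed to each compound.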

[8] = NCI Yeast Anticancer Drug Screen. Data for the sgs1 mgt1 strain (AID 161);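 note: 0% = growth of cultures given vehicle only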; details: S. cerevisiae sgs1 mgt1 strain, hits give high values
Summary of the method: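 This yeast growth screen uses a strain with defined DNA-repair lesions; compound-treated growth is compared with vehicle-treated growth.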

[9] = NCI Yeast Anticancer Drug Screen. Data for the CLN2oe strain (AID 163);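 note: 0% = growth of vehicle-only control cultures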; details: S. cerevisiae CLN2oe strain, hits give high values
Summary of the method: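 Compound-treated yeast; growth vs vehicle ctrl = % inhibition. Genetically altered strain (cell-cycle control).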

[10] = NCI Yeast Anticancer Drug Screen. Data for the cln2 rad14 strain (AID 165);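 note: 0% = growth equal to vehicle treated cultures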; details: S. cerevisiae cln2 rad14 strain, hits give high values
Summary of the method: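 Growth inhibition, relative to vehicle-treated controls, is the read-out. The test organism is a yeast strain with defined genetic alterations, cln2 rad14.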

[11] = NCI Yeast Anticancer Drug Screen. Data for the bub3 strain (AID 167); details: S. cerevisiae bub3 mutant strain, hits give high values
Summary of the method: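 Inhibition values come from growth of compound-treated mutant yeast normalised to vehicle-treated controls.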

[12] = NCI Yeast Anticancer Drug Screen. Data for the wt2 strain (AID 169);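 note: 0% = growth of vehicle-treated yeast cultures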; details: S. cerevisiae wt2 strain growth inhibition, hits give high values
Summary of the method: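 Compound exposure of yeast; growth compared with vehicle controls; inhibition reported.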

[13] = NCI Yeast Anticancer Drug Screen. Data for the mlh1 strain (AID 171);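 note: 0% = growth of vehicle-treated control cultures of the same strain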; details: S. cerevisiae mlh1 strain growth inhibition, hits give high values
Summary of the method: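 Compounds are applied to a genetically altered yeast strain, and its growth is compared with that of vehicle-treated cultures to give percent inhibition.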

[14] = NCI Yeast Anticancer Drug Screen. Data for the mlh1 rad18 strain (AID 175); details: S. cerevisiae mlh1 rad18 strain growth inhibition, hits give high values
Summary of the method: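 Cells of a genetically altered yeast strain, deficient in DNA damage repair, were treated with compound. Their growth was then compared with that of vehicle-treated cultures to give inhibition.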

[15] = NCI Yeast Anticancer Drug Screen. Data for the rad18 strain (AID 177); details: S. cerevisiae rad18 mutant growth inhibition, hits give high values
Summary of the method: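 Compounds are applied to a repair-deficient yeast strain, and growth is compared with that of vehicle-treated cultures to give percent inhibition.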

[16] = NCI Yeast Anticancer Drug Screen. Data for the sgs1 strain (AID 173);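 note: 0% = growth of vehicle-only control cultures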; details: S. cerevisiae sgs1 mutant, hits give high values
Summary of the method: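 Compounds applied to genetically altered yeast; growth compared with vehicle-treated cultures to give % inhibition.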

[17] = at 5.0 µM (retest, dose inferred, filed as 0.5)
[18] = at 50.0 µM (retest, dose inferred, filed as 5.0)

Measured: growth inhibition

CC[n+]1oc(C(=O)c2ccc(Cl)cc2)c(-c2ccccc2)c1-c1ccccc1.[Cl][Fe]([Cl])([Cl])[Cl]
active: [1]; at 100.0 µM 75% | [3]; at 11.0 µM 75% | [3]; at 33.0 µM 93% | [3]; at 100.0 µM 99% | [5]; [18] 72% | [5]; at 50.0 µM 82% | [5]; at 100.0 µM 77% | [6]; at 50.0 µM 80% | [8]; [18] 79% | [8]; at 50.0 µM 89.3% | [11]; [18] 70% | [13]; at 100.0 µM 74% | [14]; [18] 78% | [14]; at 50.0 µM 94.2% | [15]; at 100.0 µM 79%
inactive: [1]; at 1.2 µM 4% | [1]; at 3.7 µM 15% | [1]; at 11.0 µM 32% | [1]; at 33.0 µM 57% | [2]; at 1.2 µM 1% | [2]; at 3.7 µM -1% | [2]; at 11.0 µM 4% | [2]; at 33.0 µM 20% | [2]; at 100.0 µM 54% | [3]; at 1.2 µM 16% | [3]; at 3.7 µM 37% | [4]; at 1.2 µM -2% | [4]; at 3.7 µM -3% | [4]; at 11.0 µM -3% | [4]; at 33.0 µM -1% | [4]; at 100.0 µM 48% | [5]; at 1.2 µM 5% | [5]; at 3.7 µM 8% | [5]; [17] 36% | [5]; at 11.0 µM 41% | [5]; at 33.0 µM 62% | [6]; at 1.2 µM 3% | [6]; at 3.7 µM 1% | [6]; [17] 22% | [6]; at 11.0 µM 11% | [6]; at 33.0 µM 26% | [6]; [18] 57% | [6]; at 100.0 µM 69% | [7]; at 1.2 µM 2% | [7]; at 3.7 µM 6% | [7]; at 11.0 µM 12% | [7]; at 33.0 µM 28% | [7]; at 100.0 µM 57% | [8]; [17] 34% | [9]; at 1.2 µM 0% | [9]; at 3.7 µM 2% | [9]; at 11.0 µM 7% | [9]; at 33.0 µM 23% | [9]; at 100.0 µM 56% | [10]; [17] 17% | [10]; [18] 57% | [10]; at 50.0 µM 68.2% | [11]; at 1.2 µM -5% | [11]; at 3.7 µM -1% | [11]; [17] 13% | [11]; at 11.0 µM 8% | [11]; at 33.0 µM 25% | [11]; at 50.0 µM 67.5% | [11]; at 100.0 µM 65% | [12]; at 1.2 µM 0% | [12]; at 3.7 µM -2% | [12]; at 11.0 µM -3% | [12]; at 33.0 µM 13% | [12]; at 100.0 µM 59% | [13]; at 1.2 µM 4% | [13]; at 3.7 µM 1% | [13]; at 11.0 µM 9% | [13]; at 33.0 µM 31% | [14]; [17] 27% | [15]; at 1.2 µM 4% | [15]; at 3.7 µM 7% | [15]; at 11.0 µM 24% | [15]; at 33.0 µM 49%

CC(O)=NC(Cc1ccc2ccccc2c1)C(O)=NC(Cc1ccc(Cl)cc1)C(O)=NC(Cc1c[nH]c2ccccc12)C(O)=NC(CO)C(O)=NC(Cc1ccc(O)cc1)C(O)=NC(CCCN=C(N)N)C(O)=NC(CC(C)C)C(O)=NC(CCCN=C(N)N)C(=O)N1CCCC1C(O)=NC(C)C(=N)O (stereo unspecified)
active: [14]; [18] 70%
inactive: [1]; at 1.2 µM -7% | [1]; at 3.7 µM -8% | [1]; at 11.0 µM -4% | [1]; at 33.0 µM 4% | [1]; at 100.0 µM 16% | [2]; at 1.2 µM -2% | [2]; at 3.7 µM -4% | [2]; at 11.0 µM -5% | [2]; at 33.0 µM -3% | [2]; at 100.0 µM -1% | [3]; at 1.2 µM -4% | [3]; at 3.7 µM 2% | [3]; at 11.0 µM 11% | [3]; at 33.0 µM 16% | [3]; at 100.0 µM 11% | [4]; at 1.2 µM -3% | [4]; at 3.7 µM -2% | [4]; at 11.0 µM -4% | [4]; at 33.0 µM -5% | [4]; at 100.0 µM 6% | [5]; at 1.2 µM -5% | [5]; at 3.7 µM -2% | [5]; [17] -9% | [5]; at 11.0 µM 1% | [5]; at 33.0 µM 3% | [5]; [18] 16% | [5]; at 50.0 µM 18.1% | [5]; at 100.0 µM 25% | [6]; at 1.2 µM -2% | [6]; at 3.7 µM -3% | [6]; [17] -14% | [6]; at 11.0 µM -4% | [6]; at 33.0 µM -2% | [6]; [18] -6% | [6]; at 50.0 µM 1.1% | [6]; at 100.0 µM 3% | [7]; at 1.2 µM -5% | [7]; at 3.7 µM 1% | [7]; at 11.0 µM 4% | [7]; at 33.0 µM 7% | [7]; at 100.0 µM 24% | [8]; [17] 2% | [8]; [18] 20% | [8]; at 50.0 µM 3% | [9]; at 1.2 µM -4% | [9]; at 3.7 µM 0% | [9]; at 11.0 µM 3% | [9]; at 33.0 µM 19% | [9]; at 100.0 µM 32% | [10]; [17] -5% | [10]; [18] 18% | [10]; at 50.0 µM 12.2% | [11]; at 1.2 µM -2% | [11]; at 3.7 µM -1% | [11]; [17] 39% | [11]; at 11.0 µM -4% | [11]; at 33.0 µM -1% | [11]; [18] 32% | [11]; at 50.0 µM 19.9% | [11]; at 100.0 µM 1% | [12]; at 1.2 µM -9% | [12]; at 3.7 µM -10% | [12]; at 11.0 µM -2% | [12]; at 33.0 µM 11% | [12]; at 100.0 µM 2% | [13]; at 1.2 µM -7% | [13]; at 3.7 µM -4% | [13]; at 11.0 µM -3% | [13]; at 33.0 µM 3% | [13]; at 100.0 µM 17% | [16]; at 1.2 µM -21% | [16]; at 3.7 µM -18% | [16]; at 11.0 µM -17% | [16]; at 33.0 µM 3% | [16]; at 100.0 µM 44% | [14]; [17] 52% | [14]; at 50.0 µM 58.4% | [15]; at 1.2 µM -6% | [15]; at 3.7 µM -6% | [15]; at 11.0 µM -3% | [15]; at 33.0 µM 1% | [15]; at 100.0 µM 35%
